Our source for the Potency and activity, negative = cell killing values is PubChem BioAssay (NCATS).

Records with an inconclusive call do not appear. Some compounds were tested as several samples or in several runs, with calls that do not always agree. The source made the active and inactive calls. Calls follow the shape of the dose curve; as a rule, active = well fitted curve in the direction sought with a large enough effect; inconclusive = small, poorly fitted or top-dose-only effect, or another doubt; inactive = no such curve, though single readings can be large; an effect the other way counts as inactive or inconclusive.

One experiment relates to PA-1. The experiment in a line: Primary qHTS to identify gynecologic anti-cancer compounds using libraries of approved drugs and bioactive compounds (AID 1345084). Also: nearly all actives have a fitted effect of over 55% in size. The note with it: Gynecologic cancer cell panel viability, ATPlite luminescence, 48 h; series mostly up to 57.5 µM. Summed up:
(§1)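 Cytotoxicity screen measuring ATP content by luciferase luminescence. Each compound is applied at five concentrations for 48 h at 37 C with 5% CO2.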
(In general: In qHTS, concentration-response curves come from the screen itself.)

The next experiment has as its system SKOV3. The experiment is described as above. The note with it: Gynecologic cancer cell panel viability, ATPlite luminescence, 48 h; series mostly up to 57.5 µM. Summed up:
as §1

The next experiment relates to Tov-21-G. The description is as above. As to conditions: Gynecologic cancer cell panel viability, ATPlite luminescence, 48 h; series mostly up to 57.5 µM. In short, it runs like this:
as §1
A general note: Cellular ATP, detected with luciferase, serves as a proxy for viable cell number.

A further experiment relates to Tov112D. The experiment is described as above. As to conditions: Gynecologic cancer cell panel viability, ATPlite luminescence, 48 h; series mostly up to 57.5 µM. Summed up:
as §1

The nature of experiment [1]: Drug repurposing screens with cells derived from glioblastoma tumor samples (AID 1345199). Also: nearly all actives have a fitted effect of over 40% in size. The note with it: GBM patient neurospheres viability, ATP luminescence, 48 h. In short, it runs like this:
(§2)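 Four patient lines of CD133+ GBM neurospheres were screened at several concentrations; hits were retested in those lines plus three slower-growing GBM lines, using 48-hour treatment and ATP-based viability.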

A further experiment relates to astro. Described as above. As to conditions: viability, ATP luminescence, 48 h; series mostly up to 45.9 µM. Summed up:
as §2

Where [2] appears, read: at 45.9 µM (top of the series), tumour line B.
[3] abbreviates: at 45.9 µM (top of the series), tumour line D.
The mark [4] stands for this setting: at 46 µM (top of the series), tumour line A.
Setting [5] is: at 46.1 µM (top of the series), tumour line C.
% is scaled to controls: 0 for no effect and ±100 for the full control effect; potency is read from the fitted curve at half-maximal effect.

On to `O=C(c1ccco1)N1CCNCC1`, for which the Potency entry in the experiment with PA-1, with SKOV3, with Tov-21-G and with Tov112D was “inactive” in each case.
Consider `CCCCCN(CCCOC)C(=O)C(CCC(=O)O)NC(=O)c1ccc(Cl)c(Cl)c1` (stereo unspecified), for which the Potency result with PA-1, in the experiment on SKOV3, in the experiment on Tov-21-G and in the experiment on Tov112D was “inactive” throughout.
In the case of `Cc1nn(-c2ccccc2)c(C)c1/C=N/N1CCN(Cc2ccccc2)CC1`, the Potency result in the experiment on PA-1, with SKOV3, in the experiment with Tov-21-G and with Tov112D was “inactive” throughout.
In the case of `O=C(CS(=O)Cc1ccco1)NC/C=C\COc1cc(CN2CCCCC2)ccn1` (stereo unspecified), the Potency entry with PA-1, with SKOV3, with Tov-21-G and with Tov112D was “inactive” in each case.
Consider `CCOC(=O)C(=O)CCc1ccccc1`, for which the Potency entry with PA-1, with SKOV3, in the experiment with Tov-21-G and with Tov112D was “inactive” in each case.
On to `CC(C)OP(=O)(CP(=O)(OC(C)C)OC(C)C)OC(C)C`, for which the Potency entry with PA-1, in the experiment on SKOV3, with Tov-21-G and in the experiment on Tov112D was “inactive” each time.
Regarding `O=C1NC(c2ccccc2)(c2ccccc2)C(=O)N1COP(=O)(O)O`, the Potency result in the experiment on PA-1, with SKOV3, in the experiment on Tov-21-G and with Tov112D was “inactive” throughout.
Take `CSc1ccc(/C=C2/C(C)=C(CC(=O)O)c3cc(F)ccc32)cc1`: the Potency result in the experiment on PA-1, in the experiment with SKOV3, in the experiment with Tov-21-G and with Tov112D was “inactive” in each case. Moreover, the activity, negative = cell killing was -6.37% (inactive) in experiment [1] (setting [2]), -11.2% (inactive) in experiment [1] (setting [3]), -24% (inactive) in experiment [1] (setting [4]) and -7.45% (inactive) in experiment [1] (setting [5]).
As to `CCOC(=O)C(=O)c1csc(NC=O)n1`, the Potency entry in the experiment with PA-1, with SKOV3, in the experiment with Tov-21-G and in the experiment on Tov112D was “inactive” throughout.
`C[C@@H]1CCC[C@H](C)N1CCCC(O)(c1ccccc1)c1ccccn1` (stereo partly specified): the Potency entry with PA-1, in the experiment with SKOV3, in the experiment with Tov-21-G and in the experiment with Tov112D was “inactive” throughout.
As to `OC1(c2ccc(Cl)c(C(F)(F)F)c2)CCN(CCCC(c2ccc(F)cc2)c2ccc(F)cc2)CC1`, the Potency result in the experiment on PA-1 and with Tov-21-G was “inactive” each time. Moreover, the Potency was 25.1 µM (active) in the experiment with SKOV3; 31.6 µM (active) and inactive with Tov112D.
For `Cc1cc(O)c(C)c(C)c1O`, the Potency entry in the experiment with PA-1, with SKOV3, in the experiment with Tov-21-G and in the experiment on Tov112D was “inactive” each time.
As for `CC(C)(C)c1nnc(NS(=O)(=O)c2ccccc2)s1`, the Potency entry with PA-1, in the experiment with SKOV3, with Tov-21-G, with Tov112D and with astro was “inactive” in each case. Besides, the activity, negative = cell killing was -2.48% (inactive) in experiment [1] (setting [2]), -22.3% (inactive) in experiment [1] (setting [3]), -25.7% (inactive) in experiment [1] (setting [4]) and -15.6% (inactive) in experiment [1] (setting [5]).
For the molecule `C/C(=N/NC(=O)c1ccncc1)C(=O)O`, the Potency result in the experiment with PA-1, with SKOV3, in the experiment with Tov-21-G and with Tov112D was “inactive” in each case.
As for `CCC(CN)=C(c1ccccc1)c1ccccc1`, the Potency entry with PA-1, in the experiment with SKOV3, with Tov-21-G and in the experiment with Tov112D was “inactive” throughout.
As to `CC(=O)c1ccc(O)c(C(N)=O)c1`, the Potency result in the experiment on PA-1, with SKOV3, in the experiment with Tov-21-G and with Tov112D was “inactive” in each case.
Consider `Cc1cc2nc3ccc(=[N+](C)C)cc-3sc2cc1N`, for which the Potency was 3.55 µM (active) with PA-1, 35.5 µM (active) in the experiment with SKOV3, 28.2 µM (active) with Tov-21-G and 12.6 µM (active) in the experiment with Tov112D.
The like results for `Nc1nc2ccccc2n1Cc1ccc(F)cc1` were, in that order, “inactive”, “inactive”, “inactive” and “inactive”.
For the molecule `CN=C(N)NC(=O)Nc1c(C)cccc1C`, the Potency entry with PA-1, with SKOV3, in the experiment with Tov-21-G, in the experiment with Tov112D and with astro was “inactive” in each case. The activity, negative = cell killing in experiment [1] (setting [2]) is -6.83% (inactive); in experiment [1] (setting [3]), -0.753% (inactive); in experiment [1] (setting [5]) it was 0.539% (inactive). Besides, the Potency in experiment [1] (tumour line A) was 17.8 µM (active).
Regarding `CCCC(CCC)(C(=O)OCC)C(=O)OCC`, the Potency result in the experiment with PA-1, in the experiment on SKOV3, in the experiment on Tov-21-G and in the experiment with Tov112D was “inactive” each time.
In the case of `OCCCc1ccccc1`, the Potency entry in the experiment on PA-1, with SKOV3, with Tov-21-G, in the experiment on Tov112D and in the experiment with astro was “inactive” throughout. The activity, negative = cell killing is -21.4% (inactive) in experiment [1] (setting [2]), -9.24% (inactive) in experiment [1] (setting [3]), -22.3% (inactive) in experiment [1] (setting [4]) and 2.38% (inactive) in experiment [1] (setting [5]).
In the case of `CN(C)[C@@H]1C(=O)C(C(N)=O)=C(O)[C@@]2(O)C(=O)C3=C(O)c4c(O)cccc4C[C@H]3C[C@@H]12`, the Potency entry in the experiment on PA-1, with SKOV3, with Tov-21-G and with Tov112D was “inactive” throughout.
`CC(C)C(=O)Nc1cccc(C(F)(F)F)c1`: the Potency result with PA-1, with SKOV3, with Tov-21-G and in the experiment with Tov112D was “inactive” in each case.
For `O=C1Nc2cc(Cl)ccc2Oc2ccccc21`, the Potency entry with PA-1, with SKOV3, with Tov-21-G and in the experiment with Tov112D was “inactive” in each case.
Consider `O=C(Oc1ccccc1)c1cccc(C(=O)Oc2ccccc2)c1`, for which the Potency result in the experiment on PA-1, in the experiment on SKOV3, in the experiment with Tov-21-G, with Tov112D and with astro was “inactive” throughout. For the same molecule, the activity, negative = cell killing in experiment [1] (at 91.6 µM (top of the series), tumour line A) is -20.2% (inactive); in experiment [1] (at 91.6 µM (top of the series), tumour line B) it was -23.3% (inactive); in experiment [1] (at 91.6 µM (top of the series), tumour line D), -9.21% (inactive); in experiment [1] (at 99.2 µM (top of the series), tumour line C), 1.54% (inactive).
As for `C/C=C(/C(=C/C)c1ccc(OC(C)=O)cc1)c1ccc(OC(C)=O)cc1`, the Potency entry in the experiment with PA-1, in the experiment with SKOV3, in the experiment on Tov-21-G and in the experiment on Tov112D was “inactive” in each case.
As for `Cc1sccc1Br`, the Potency entry with PA-1, with SKOV3, in the experiment on Tov-21-G and in the experiment with Tov112D was “inactive” each time.
As for `CC(C)(C)c1ccc(C(=O)CCCCl)cc1`, the Potency result in the experiment on PA-1, in the experiment with SKOV3, with Tov-21-G and with Tov112D was “inactive” each time.
Turning to `CCOC(=O)C(=O)CCCCCCl`, the Potency entry with PA-1, in the experiment with SKOV3, in the experiment on Tov-21-G and with Tov112D was “inactive” in each case.
Regarding `C1N2CN3CN1CN(C2)C3`, the Potency entry in the experiment with PA-1, with SKOV3, with Tov-21-G, in the experiment on Tov112D and in the experiment with astro was “inactive” in each case. In addition, the activity, negative = cell killing was -5.59% (inactive) in experiment [1] (setting [2]), -12.9% (inactive) in experiment [1] (setting [3]), -29.1% (inactive) in experiment [1] (setting [4]) and 5.12% (inactive) in experiment [1] (setting [5]).
Regarding `CN1CCN(N)CC1`, the Potency entry in the experiment with PA-1, in the experiment with SKOV3, with Tov-21-G and with Tov112D was “inactive” each time.
For the molecule `O=C(O)Cn1c(=O)n(Cc2ccc(Br)cc2F)c(=O)c2ccc(Cl)cc21`, the Potency entry in the experiment with PA-1, in the experiment on SKOV3, with Tov-21-G and in the experiment on Tov112D was “inactive” each time.
As for `CCC(C(=O)OCCN1CCOC(c2ccccc2)C1C)c1ccccc1` (stereo unspecified), the Potency result in the experiment with PA-1, in the experiment on SKOV3, in the experiment with Tov-21-G and in the experiment with Tov112D was “inactive” in each case.
